Source: PubChem BioAssay (NCATS)
Values without a mark were called inactive. For some assays here: Results with a measured potency or affinity are listed apart. Calls of active or inactive are those of the source. The rule behind the calls is not given here.

Conditions: Ebola virus entry assay, green fluorescence channel
Throughout, for efficacy: 0% is about no effect.

Which efficacy does the source give for `CCN(CC)CCOCCOC(=O)C1(c2ccccc2)CCCC1` here?
Its efficacy is 62.4%.

Which efficacy does the source give for `CN(C)CCCOC1(Cc2ccccc2)CCCCCC1` here?
Its efficacy is 64.1%.

Which efficacy does the source give for `CCN(CC)CCOC(=O)C(Cc1cccc2ccccc12)CC1CCCO1` (configuration not stated) here?
Its efficacy is 78.5%.

Which efficacy does the source give for `O=C(Nc1ccc(Cl)cc1)Nc1ccc(Cl)c(C(F)(F)F)c1` here?
The efficacy was -174%.

Which efficacy does the source give for `OC(C#CCN1CCCC1)(c1ccccc1)c1ccccc1` here?
Its efficacy is 80.1%.

For `c1cc(CN2CCCCC2)cc(OCCCNc2nc3ccccc3s2)c1`, which efficacy is on record?
Its efficacy is 69.1%.

For `COc1cc2c(cc1OC)-c1cc(=Nc3c(C)cc(C)cc3C)n(C)c(=O)n1CC2`, which efficacy is on record?
The efficacy was 20.5%.

For `Cc1c(C)n(Cc2ccccc2)c2ccc(C(=O)OCCN(C)C)cc12`, which efficacy is on record?
Its efficacy is 60.6%.

With `CCCCN(CCCC)CCC(O)c1cc2c(Cl)cc(Cl)cc2c2cc(C(F)(F)F)ccc12` (configuration not stated) as the compound, how does the efficacy read?
The efficacy was 131%.

For `CCCCCCCCCCCCCCCCCCNC(=O)OC1CCN(C(=O)OC[C@H](COC(=O)N(Cc2cccc[n+]2CC)C(=O)c2ccccc2OC)OC)CC1`, which efficacy is on record?
The efficacy was -117%.

Which efficacy does the source give for `Cc1nc2n(c(=O)c1CCN1CCC(C(=O)c3ccc(F)cc3)CC1)CCS2` here?
The efficacy was 91.8%.

Which efficacy does the source give for `CC(C)N=C(N)/N=C(\N)Nc1ccc(Cl)cc1` here?
Its efficacy is 78.8%.

For `O=C(CCC1CCN(Cc2ccccc2)CC1)c1ccc2c(c1)NCCCC2`, which efficacy is on record?
Its efficacy is 114%.

Which efficacy does the source give for `O=C(c1ccc(F)cc1)C1CCN(CCn2c(=O)[nH]c3ccccc3c2=O)CC1` here?
The efficacy was 78.1%.

With `CCOc1ccc(Cc2nccc3cc(OCC)c(OCC)cc23)cc1OCC` as the compound, how does the efficacy read?
The efficacy was 94.1%.

Which efficacy does the source give for `O=C(c1cc(O)c(O)c(O)c1)c1ccc(O)c(O)c1O` here?
The efficacy was 38.9%.

Which efficacy does the source give for `CCCCNc1c(C(=O)OCC)c(C)nc2c1cnn2CC` here?
Its efficacy is -35%.

For `CCNC(=O)N1CCN(CCCC(c2ccc(F)cc2)c2ccc(F)cc2)CC1`, which efficacy is on record?
The efficacy was 111%.

For `CCN(CC)CCCC(C)Nc1c2ccc(Cl)cc2nc2ccc(OC)cc12` (configuration not stated), which efficacy is on record?
The efficacy was 40.6%.

With `CSc1ccc2c(c1)C(N1CCN(C)CC1)Cc1ccccc1S2` (configuration not stated) as the compound, how does the efficacy read?
Its efficacy is -190%.

Which efficacy does the source give for `CCCCOc1ccc(C(=O)CCN2CCCCC2)cc1` here?
The efficacy was 94.7%.

Which efficacy does the source give for `C[C@H]1[C@H]2CC[C@H]3[C@@H]4CC=C5C[C@@H](N(C)C)CC[C@]5(C)[C@H]4CC[C@]23CN1C` here?
Its efficacy is 108%.

For `CN1CCCN=C1COC(=O)C(O)(c1ccccc1)C1CCCCC1` (configuration not stated), which efficacy is on record?
Its efficacy is 75.7%.

For `CN1CCN(CCCN2c3ccccc3Sc3ccc(S(=O)(=O)N(C)C)cc32)CC1`, which efficacy is on record?
The efficacy was 146%.

Conditions: Ebola virus entry assay, blue channel fluorescence

With `NCCNc1cccc2ccccc12` as the compound, how does the AC50 read?
Its AC50 is 39.8 µM (active).

For `CCCCCCCCOc1ccccc1C(=O)Nc1ccc(C(=O)OCC[N+](C)(CC)CC)cc1`, which AC50 is on record?
Its AC50 is 10 µM (active).

For `CCCC(C(=O)OCCN(CC)CC)(c1ccccc1)c1ccccc1`, which AC50 is on record?
Its AC50 is 3.16 µM (active).

With `CCC(C(=O)OCCOCCN(CC)CC)c1ccccc1` (configuration not stated) as the compound, how does the AC50 read?
The AC50 was 28.2 µM (active).

Which AC50 does the source give for `C[C@@H]1C[C@H]2[C@@H]3C[C@H](F)C4=CC(=O)C(Cl)=C[C@]4(C)[C@@]3(F)[C@@H](O)C[C@]2(C)[C@@]1(O)C(=O)CO` here?
The AC50 was 39.8 µM (active).

Which AC50 does the source give for `CCC(=O)c1ccc2c(c1)N(CCCN(C)C)c1ccccc1S2` here?
The AC50 was 20 µM (active).

For `COc1cc(N)c(Cl)cc1C(=O)NC1CCN(Cc2ccccc2)CC1`, which AC50 is on record?
Its AC50 is 31.6 µM (active).

With `CCCCCCOC(=O)NC(=N)c1ccc(NCc2nc3cc(C(=O)N(CCC(=O)OCC)c4ccccn4)ccc3n2C)cc1` as the compound, how does the AC50 read?
The AC50 was 3.55 µM (active).

For `COc1cc(N)c(Cl)cc1C(=O)NC1CCN(CCCOc2ccc(F)cc2)CC1OC` (configuration not stated), which AC50 is on record?
The AC50 was 25.1 µM (active).

With `CCN(CC)CCNc1ccc(CO)c2sc3ccccc3c(=O)c12` as the compound, how does the AC50 read?
The AC50 was 17.8 µM (active).

With `CCCCCN=C(N)N/N=C/c1c[nH]c2ccc(OC)cc12` as the compound, how does the AC50 read?
Its AC50 is 3.98 µM (active).

With `CCN1C(=O)c2ccccc2C1Nc1ccc(OCCN2CCCCC2)cc1` (configuration not stated) as the compound, how does the AC50 read?
The AC50 was 12.6 µM (active).

For `COc1ccc(CCN(C)CCCC(C#N)(c2cc(OC)c(OC)c(OC)c2)C(C)C)cc1OC` (configuration not stated), which AC50 is on record?
The AC50 was 15.8 µM (active).

Which AC50 does the source give for `C[C@@H]1C[C@H]2[C@@H]3CCC4=CC(=O)C=C[C@]4(C)[C@@]3(Cl)[C@@H](O)C[C@]2(C)[C@@]1(OC(=O)c1ccco1)C(=O)CCl` here?
Its AC50 is 25.1 µM (active).

For `CCN(CC)CCOCCOC(=O)C1(c2ccccc2)CCCC1`, which AC50 is on record?
Its AC50 is 10 µM (active).

With `CN(C)CCCOC1(Cc2ccccc2)CCCCCC1` as the compound, how does the AC50 read?
The AC50 was 17.8 µM (active).

With `CCN(CC)CCOC(=O)C(Cc1cccc2ccccc12)CC1CCCO1` (configuration not stated) as the compound, how does the AC50 read?
The AC50 was 12.6 µM (active).

Which AC50 does the source give for `O=C(Nc1ccc(Cl)cc1)Nc1ccc(Cl)c(C(F)(F)F)c1` here?
Its AC50 is 28.2 µM (active).

With `OC(C#CCN1CCCC1)(c1ccccc1)c1ccccc1` as the compound, how does the AC50 read?
Its AC50 is 39.8 µM (active).

Which AC50 does the source give for `c1cc(CN2CCCCC2)cc(OCCCNc2nc3ccccc3s2)c1` here?
Its AC50 is 12.6 µM (active).

Which AC50 does the source give for `COc1cc2c(cc1OC)-c1cc(=Nc3c(C)cc(C)cc3C)n(C)c(=O)n1CC2` here?
Its AC50 is 15.8 µM (active).

Which AC50 does the source give for `Cc1c(C)n(Cc2ccccc2)c2ccc(C(=O)OCCN(C)C)cc12` here?
The AC50 was 3.16 µM (active).

With `CCCCN(CCCC)CCC(O)c1cc2c(Cl)cc(Cl)cc2c2cc(C(F)(F)F)ccc12` (configuration not stated) as the compound, how does the AC50 read?
Its AC50 is 7.94 µM (active).

With `CCCCCCCCCCCCCCCCCCNC(=O)OC1CCN(C(=O)OC[C@H](COC(=O)N(Cc2cccc[n+]2CC)C(=O)c2ccccc2OC)OC)CC1` as the compound, how does the AC50 read?
The AC50 was 39.8 µM (active).

With `Cc1nc2n(c(=O)c1CCN1CCC(C(=O)c3ccc(F)cc3)CC1)CCS2` as the compound, how does the outcome read?
Its outcome is “inactive”.

Which AC50 does the source give for `CC(C)N=C(N)/N=C(\N)Nc1ccc(Cl)cc1` here?
The AC50 was 39.8 µM (active).

With `O=C(CCC1CCN(Cc2ccccc2)CC1)c1ccc2c(c1)NCCCC2` as the compound, how does the AC50 read?
The AC50 was 7.08 µM (active).

For `O=C(c1ccc(F)cc1)C1CCN(CCn2c(=O)[nH]c3ccccc3c2=O)CC1`, which AC50 is on record?
Its AC50 is 28.2 µM (active).

With `CCOc1ccc(Cc2nccc3cc(OCC)c(OCC)cc23)cc1OCC` as the compound, how does the AC50 read?
Its AC50 is 39.8 µM (active).

For `O=C(c1cc(O)c(O)c(O)c1)c1ccc(O)c(O)c1O`, which AC50 is on record?
The AC50 was 1.78 µM (active).

For `CCCCNc1c(C(=O)OCC)c(C)nc2c1cnn2CC`, which AC50 is on record?
Its AC50 is 25.1 µM (active).

With `CCNC(=O)N1CCN(CCCC(c2ccc(F)cc2)c2ccc(F)cc2)CC1` as the compound, how does the AC50 read?
Its AC50 is 12.6 µM (active).

With `CCN(CC)CCCC(C)Nc1c2ccc(Cl)cc2nc2ccc(OC)cc12` (configuration not stated) as the compound, how does the AC50 read?
The AC50 was 25.1 µM (active).

With `CSc1ccc2c(c1)C(N1CCN(C)CC1)Cc1ccccc1S2` (configuration not stated) as the compound, how does the AC50 read?
Its AC50 is 3.55 µM (active).

With `CCCCOc1ccc(C(=O)CCN2CCCCC2)cc1` as the compound, how does the AC50 read?
The AC50 was 25.1 µM (active).

Which AC50 does the source give for `C[C@H]1[C@H]2CC[C@H]3[C@@H]4CC=C5C[C@@H](N(C)C)CC[C@]5(C)[C@H]4CC[C@]23CN1C` here?
Its AC50 is 10 µM (active).

For `CN1CCCN=C1COC(=O)C(O)(c1ccccc1)C1CCCCC1` (configuration not stated), which AC50 is on record?
Its AC50 is 12.6 µM (active).

For `CN1CCN(CCCN2c3ccccc3Sc3ccc(S(=O)(=O)N(C)C)cc32)CC1`, which AC50 is on record?
The AC50 was 2.51 µM (active).
